These results are taken from paper PMC10812921, “Transcriptional Coactivator BOB1 (OBF1, OCA-B) Modulates the Specificity of DNA Recognition by the POU-Domain Factors OCT1 and OCT2 in a Monomeric Configuration”.

The target of assay [1] is POU1 (OCT1 POU domain) (human, UniProt P14859 260-458). As to the kind of experiment: EMSA-SELEX-seq; no BOB1; 20 mM Tris-HCl pH 7.6, 140 mM NaCl, 10% glycerol, 0.5 mM EDTA, 0.05% Triton X-100, 0.1 mg/mL BSA, 0.1 mg/mL poly(dI-dC), 5 mM DTT, room temperature, 20 min; high values mean tight binding. The settings on record: protein: recombinant; dsDNA, one strand shown. The method, boiled down:
(§1)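 Binding preference is the percentage of sequenced 8-mers matching a motif pattern. Tagged POU-domain proteins expressed in E. coli BL21 were purified under denaturing conditions and renatured. For binding, 30 ng protein met 300 ng of a PCR-amplified double-stranded random 35-nt library, with or without 28 ng coactivator protein, in 20 μL Tris–HCl pH 7.6 binding buffer for 20 min at RT. Complex bands were cut from native 6% PAGE, eluted and PCR-amplified over four rounds, then Illumina-sequenced.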
On the technique in general: Mobility shift assays separate free from complexed probe on a gel.

Assay [2] deals with T1, POU2 (OCT2 POU domain) (human, UniProt P09086 175-386).
T1 sequence: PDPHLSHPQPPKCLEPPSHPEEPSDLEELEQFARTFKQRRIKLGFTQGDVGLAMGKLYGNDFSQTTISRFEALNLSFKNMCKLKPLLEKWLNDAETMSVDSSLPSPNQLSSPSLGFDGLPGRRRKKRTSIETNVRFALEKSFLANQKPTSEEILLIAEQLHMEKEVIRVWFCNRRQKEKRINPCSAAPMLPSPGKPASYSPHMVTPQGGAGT
The description is as above. The note with it: protein: recombinant; dsDNA, one strand shown. The method, boiled down:
as §1

The target in assay [3] is POU1 (OCT1 POU domain);BOB1 (OBF1, OCA-B) (human;human, UniProt P14859;Q16633 260-458;1-256, |). Briefly: EMSA-SELEX-seq; with BOB1 (ternary complex band); 20 mM Tris-HCl pH 7.6, 140 mM NaCl, 10% glycerol, 0.5 mM EDTA, 0.05% Triton X-100, 0.1 mg/mL BSA, 0.1 mg/mL poly(dI-dC), 5 mM DTT, room temperature, 20 min; high values mean tight binding. The settings on record: protein: recombinant;recombinant; copies: 1;1; dsDNA, one strand shown. The method, boiled down:
as §1

In assay [4] the target is T2, POU2 (OCT2 POU domain);BOB1 (OBF1, OCA-B) (human;human, UniProt P09086;Q16633 175-386;1-256, |).
T2 sequence 1: T1 sequence
T2 sequence 2: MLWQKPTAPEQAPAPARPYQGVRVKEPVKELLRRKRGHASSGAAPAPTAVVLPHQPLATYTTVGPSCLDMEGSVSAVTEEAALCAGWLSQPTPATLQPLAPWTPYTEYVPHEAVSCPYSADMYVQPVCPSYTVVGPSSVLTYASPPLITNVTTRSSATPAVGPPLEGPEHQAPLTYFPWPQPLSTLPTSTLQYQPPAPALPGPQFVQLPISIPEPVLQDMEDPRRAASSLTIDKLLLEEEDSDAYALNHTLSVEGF
The description is as above. The note with it: protein: recombinant;recombinant; copies: 1;1; dsDNA, one strand shown. The method, boiled down:
as §1

Chain of POU1 (OCT1 POU domain) (P14859 260-458): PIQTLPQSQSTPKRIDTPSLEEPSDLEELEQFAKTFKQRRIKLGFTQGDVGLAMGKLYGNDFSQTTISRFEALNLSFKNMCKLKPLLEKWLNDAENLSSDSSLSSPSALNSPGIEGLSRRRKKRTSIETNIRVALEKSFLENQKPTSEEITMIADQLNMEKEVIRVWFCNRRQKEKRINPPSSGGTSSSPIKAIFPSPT

Turning to AGTCCAAG, the binding signal is 0.0236 % of ANNNNAAN 8-mers in assay [1], 0.0253 % of ANNNNAAN 8-mers in assay [2], 0.0261 % of ANNNNAAN 8-mers in assay [3] and 0.0215 % of ANNNNAAN 8-mers in assay [4].

Consider ACGAGAAC, for which the binding signal is 0.0179 % of ANNNNAAN 8-mers in assay [1], 0.0178 % of ANNNNAAN 8-mers in assay [2], 0.0156 % of ANNNNAAN 8-mers in assay [3] and 0.0165 % of ANNNNAAN 8-mers in assay [4].

As for ATTGGAAC, the binding signal is 0.0313 % of ANNNNAAN 8-mers in assay [1], 0.0426 % of ANNNNAAN 8-mers in assay [2], 0.0304 % of ANNNNAAN 8-mers in assay [3] and 0.0388 % of ANNNNAAN 8-mers in assay [4].

Consider ATGAGAAT, for which the binding signal was 0.101 % of ANNNNAAN 8-mers in assay [1], 0.134 % of ANNNNAAN 8-mers in assay [2], 0.0784 % of ANNNNAAN 8-mers in assay [3] and 0.106 % of ANNNNAAN 8-mers in assay [4].

On to AAGCGAAC, for which the binding signal in assay [1] was 0.0221 % of ANNNNAAN 8-mers; in assay [2], 0.0178 % of ANNNNAAN 8-mers; in assay [3], 0.0176 % of ANNNNAAN 8-mers; in assay [4], 0.0231 % of ANNNNAAN 8-mers.

ACTGCAAG: the binding signal in assay [1] was 0.0133 % of ANNNNAAN 8-mers; in assay [2], 0.0144 % of ANNNNAAN 8-mers; in assay [3], 0.016 % of ANNNNAAN 8-mers; in assay [4], 0.0107 % of ANNNNAAN 8-mers.

In the case of AAGAGAAA, the binding signal in assay [1] was 0.0511 % of ANNNNAAN 8-mers; in assay [2] it was 0.0621 % of ANNNNAAN 8-mers; in assay [3] it was 0.0531 % of ANNNNAAN 8-mers; in assay [4], 0.038 % of ANNNNAAN 8-mers.

With AATCAAAC, the binding signal was 0.0526 % of ANNNNAAN 8-mers in assay [1], 0.057 % of ANNNNAAN 8-mers in assay [2], 0.0765 % of ANNNNAAN 8-mers in assay [3] and 0.0405 % of ANNNNAAN 8-mers in assay [4].

AACCCAAC: the binding signal in assay [1] was 0.0103 % of ANNNNAAN 8-mers; in assay [2], 0.0132 % of ANNNNAAN 8-mers; in assay [3], 0.0113 % of ANNNNAAN 8-mers; in assay [4] it was 0.0182 % of ANNNNAAN 8-mers.

Regarding AAAACAAC, the binding signal in assay [1] was 0.0362 % of ANNNNAAN 8-mers; in assay [2], 0.0345 % of ANNNNAAN 8-mers; in assay [3], 0.0609 % of ANNNNAAN 8-mers; in assay [4], 0.0462 % of ANNNNAAN 8-mers.

Take AACCAAAT: the binding signal in assay [1] was 0.166 % of ANNNNAAN 8-mers; in assay [2], 0.121 % of ANNNNAAN 8-mers; in assay [3], 0.257 % of ANNNNAAN 8-mers; in assay [4], 0.18 % of ANNNNAAN 8-mers.

Consider ATACGAAG, for which the binding signal is 0.0481 % of ANNNNAAN 8-mers in assay [1], 0.0552 % of ANNNNAAN 8-mers in assay [2], 0.0574 % of ANNNNAAN 8-mers in assay [3] and 0.0388 % of ANNNNAAN 8-mers in assay [4].

Take ATTCTAAT: the binding signal was 0.448 % of ANNNNAAN 8-mers in assay [1], 0.532 % of ANNNNAAN 8-mers in assay [2], 0.12 % of ANNNNAAN 8-mers in assay [3] and 0.152 % of ANNNNAAN 8-mers in assay [4].

AGGGCAAT: the binding signal is 0.0442 % of ANNNNAAN 8-mers in assay [1], 0.0558 % of ANNNNAAN 8-mers in assay [2], 0.0457 % of ANNNNAAN 8-mers in assay [3] and 0.0611 % of ANNNNAAN 8-mers in assay [4].

Take AGCCGAAC: the binding signal is 0.0133 % of ANNNNAAN 8-mers in assay [1], 0.0161 % of ANNNNAAN 8-mers in assay [2], 0.016 % of ANNNNAAN 8-mers in assay [3] and 0.014 % of ANNNNAAN 8-mers in assay [4].

Regarding AGAGAAAC, the binding signal in assay [1] was 0.0221 % of ANNNNAAN 8-mers; in assay [2], 0.0247 % of ANNNNAAN 8-mers; in assay [3], 0.0332 % of ANNNNAAN 8-mers; in assay [4], 0.0231 % of ANNNNAAN 8-mers.

Turning to AAATGAAC, the binding signal was 0.115 % of ANNNNAAN 8-mers in assay [1], 0.102 % of ANNNNAAN 8-mers in assay [2], 0.11 % of ANNNNAAN 8-mers in assay [3] and 0.141 % of ANNNNAAN 8-mers in assay [4].

Regarding AAAGCAAT, the binding signal in assay [1] was 0.05 % of ANNNNAAN 8-mers; in assay [2] it was 0.0455 % of ANNNNAAN 8-mers; in assay [3], 0.0652 % of ANNNNAAN 8-mers; in assay [4] it was 0.0371 % of ANNNNAAN 8-mers.

As for ATATTAAT, the binding signal in assay [1] was 0.424 % of ANNNNAAN 8-mers; in assay [2], 0.558 % of ANNNNAAN 8-mers; in assay [3] it was 0.142 % of ANNNNAAN 8-mers; in assay [4], 0.177 % of ANNNNAAN 8-mers.

On to ATAACAAA, for which the binding signal in assay [1] was 0.098 % of ANNNNAAN 8-mers; in assay [2], 0.0909 % of ANNNNAAN 8-mers; in assay [3], 0.1 % of ANNNNAAN 8-mers; in assay [4] it was 0.0883 % of ANNNNAAN 8-mers.

For AAATCAAC, the binding signal was 0.0759 % of ANNNNAAN 8-mers in assay [1], 0.0921 % of ANNNNAAN 8-mers in assay [2], 0.096 % of ANNNNAAN 8-mers in assay [3] and 0.0916 % of ANNNNAAN 8-mers in assay [4].

Consider AGCCAAAG, for which the binding signal in assay [1] is 0.0286 % of ANNNNAAN 8-mers; in assay [2], 0.0219 % of ANNNNAAN 8-mers; in assay [3], 0.0363 % of ANNNNAAN 8-mers; in assay [4] it was 0.019 % of ANNNNAAN 8-mers.

With ACAGAAAG, the binding signal in assay [1] is 0.0297 % of ANNNNAAN 8-mers; in assay [2] it was 0.0236 % of ANNNNAAN 8-mers; in assay [3] it was 0.0281 % of ANNNNAAN 8-mers; in assay [4], 0.0239 % of ANNNNAAN 8-mers.

For the sequence AAATCAAT, the binding signal in assay [1] is 0.139 % of ANNNNAAN 8-mers; in assay [2], 0.143 % of ANNNNAAN 8-mers; in assay [3], 0.162 % of ANNNNAAN 8-mers; in assay [4], 0.148 % of ANNNNAAN 8-mers.

As to ATCGTAAT, the binding signal was 0.085 % of ANNNNAAN 8-mers in assay [1], 0.108 % of ANNNNAAN 8-mers in assay [2], 0.0679 % of ANNNNAAN 8-mers in assay [3] and 0.0768 % of ANNNNAAN 8-mers in assay [4].

AGTGAAAG: the binding signal in assay [1] was 0.0469 % of ANNNNAAN 8-mers; in assay [2], 0.0409 % of ANNNNAAN 8-mers; in assay [3] it was 0.0624 % of ANNNNAAN 8-mers; in assay [4], 0.0504 % of ANNNNAAN 8-mers.

Take AGCATAAA: the binding signal in assay [1] is 0.204 % of ANNNNAAN 8-mers; in assay [2], 0.213 % of ANNNNAAN 8-mers; in assay [3] it was 0.0566 % of ANNNNAAN 8-mers; in assay [4], 0.0867 % of ANNNNAAN 8-mers.

ACGAAAAT: the binding signal in assay [1] was 0.106 % of ANNNNAAN 8-mers; in assay [2], 0.0949 % of ANNNNAAN 8-mers; in assay [3], 0.139 % of ANNNNAAN 8-mers; in assay [4] it was 0.0834 % of ANNNNAAN 8-mers.

With ACTGGAAT, the binding signal was 0.074 % of ANNNNAAN 8-mers in assay [1], 0.0765 % of ANNNNAAN 8-mers in assay [2], 0.0558 % of ANNNNAAN 8-mers in assay [3] and 0.0817 % of ANNNNAAN 8-mers in assay [4].

As to ATTGTAAG, the binding signal in assay [1] was 0.0507 % of ANNNNAAN 8-mers; in assay [2], 0.0685 % of ANNNNAAN 8-mers; in assay [3], 0.0593 % of ANNNNAAN 8-mers; in assay [4], 0.0594 % of ANNNNAAN 8-mers.
